Measurements taken from the supplement of paper PMC6522484.
± gives the standard deviation of the averaged measurements.

Columns and labels:
DLD1 [1] = assay: cell viability (CellTiter-Glo) relative to plate median (fraction of plate median); higher = more viable cells; settings: 5 µM; treatment time 24 h; reporter: 7TFP
Summary of the method: (§1)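 Library compounds, at a final 5 µM, stayed on reporter cells for 24 h. The cells were colorectal cancer lines stably transduced with lentiviral TCF/Wnt firefly luciferase reporters, seeded in 384-well plates 24 h before dosing. Firefly luciferase or CellTiterGlo luminescence from parallel plates was normalised to the plate median in webcellHTS2 (additive, no log transformation), and two independent replicates were averaged.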

HCT116 = assay: as above; settings: 5 µM; treatment time 24 h; reporter: TCF4/Wnt
Summary of the method: as §1

SW480 [2] = assay: as above; settings: 5 µM; treatment time 24 h; reporter: 7TFP
Summary of the method: as §1

DLD1 [3] = assay: TCF/Wnt firefly luciferase reporter signal relative to plate median (fraction of plate median); higher = higher Wnt reporter signal; settings: 5 µM; treatment time 24 h; reporter: 7TFP
Summary of the method: as §1

SW480 [4] = assay: as above; settings: 5 µM; treatment time 24 h; reporter: 7TFP
Summary of the method: as §1

Row | SMILES | cell viability (DLD1 [1]) | cell viability (HCT116) | cell viability (SW480 [2]) | TCF/Wnt firefly luciferase reporter signal (DLD1 [3]) | TCF/Wnt firefly luciferase reporter signal (SW480 [4])
1 | COc1ccc(CCC(=O)c2c(O)cc(O[C@@H]3O[C@H](CO)[C@@H](O)[C@H](O)[C@H]3O[C@@H]3O[C@@H](C)[C@H](O)[C@@H](O)[C@H]3O)cc2O)cc1O | 0.96 ± 0.085 | 1.01 ± 0.024 | 0.975 ± 0.036 | 0.945 ± 0.079 | 1.04 ± 0.028
2 | CN1CCN(CC(=O)N2c3ccccc3C(=O)Nc3cccnc32)CC1 | 0.944 ± 0.022 | 1 ± 0.067 | 0.9405 ± 0.0035 | 0.796 ± 0.014 | 0.813 ± 0.0099
3 | Clc1ccc(COC(Cn2ccnc2)c2ccc(Cl)cc2Cl)cc1 (stereo not given) | 0.944 ± 0.11 | 0.972 ± 0.0085 | 0.99 ± 0.029 | 0.936 ± 0.13 | 1.03 ± 0.074
4 | Cc1cc(=O)n(-c2ccccc2)n1C | 1.03 ± 0.081 | 0.94 ± 0.026 | 1.01 ± 0.034 | 1.11 ± 0.2 | 1.075 ± 0.0071
5 | C[C@H]1O[C@@H](O[C@H]2[C@@H](O)C[C@H](O[C@H]3[C@@H](O)C[C@H](O[C@H]4CC[C@@]5(C)[C@H](CC[C@@H]6[C@@H]5CC[C@]5(C)[C@@H](C7=CC(=O)OC7)CC[C@]65O)C4)O[C@@H]3C)O[C@@H]2C)C[C@H](O)[C@@H]1O | 0.706 ± 0.19 | 0.33 ± 0.2 | 0.774 ± 0.052 | 0.157 ± 0.14 | 0.32 ± 0.11
6 | C=C[C@@](C)(O)CCC1C(=C)CCC2[C@@](C)(CO)CCC[C@]12C (stereo not given in full) | 1.005 ± 0.0071 | 1.14 ± 0.16 | 1.1 ± 0.021 | 0.967 ± 0.017 | 1.01 ± 0.067
7 | C[C@@H]1CC[C@@]23CCC4(C)[C@@](C=CC5[C@@]6(C)CCC(=O)C(C)(C)C6CC[C@]54C)(OC2=O)C3[C@H]1C (stereo not given in full) | 0.982 ± 0.04 | 0.991 ± 0.15 | 0.956 ± 0.018 | 0.836 ± 0.09 | 0.921 ± 0.017
8 | CS(=O)(=O)Nc1ccc([N+](=O)[O-])cc1Oc1ccccc1 | 1.02 ± 0.021 | 0.967 ± 0.089 | 0.978 ± 0.018 | 1.01 ± 0.022 | 0.981 ± 0.028
9 | CCCNC(C)C(=O)Nc1ccccc1C (stereo not given) | 1 ± 0.013 | 0.972 ± 0.096 | 1.03 ± 0.028 | 0.912 ± 0.028 | 0.96 ± 0.03
10 | COc1ccc2c(c1)O[C@@H]1COc3cc(OC)c(OC)cc3[C@@H]1C2=O | 1.02 ± 0.067 | 0.841 ± 0.074 | 0.908 ± 0.037 | 0.979 ± 0.087 | 0.777 ± 0.046
11 | CN(C)[C@@H]1C(O)=C(C(N)=O)C(=O)[C@@]2(O)C(O)=C3C(=O)c4c(O)ccc(Cl)c4[C@@H](O)[C@H]3C[C@@H]12 | 0.943 ± 0.025 | 0.96 ± 0.071 | 0.959 ± 0.0085 | 0.924 ± 0.067 | 0.983 ± 0.039
12 | CCOC(=O)[C@H](CCc1ccccc1)N[C@@H](C)C(=O)N1CCC[C@H]1C(=O)O | 0.971 ± 0.018 | 1.11 ± 0.085 | 1 ± 0.029 | 1.04 ± 0.035 | 0.994 ± 0.023
13 | CCc1ccc(CCOc2ccc(CC3SC(=O)NC3=O)cc2)nc1 (stereo not given) | 0.923 ± 0.048 | 0.904 ± 0.07 | 0.983 ± 0.096 | 1.015 ± 0.0071 | 1.07 ± 0.057
14 | CC(C)C1=C2[C@H]3CCC4[C@@H]5[C@H](O[C@@H]6OC[C@@H](O)[C@H](O[C@@H]4O)C65O)[C@]3(C)CC[C@@]2(C)CC1 (stereo not given in full) | 0.915 ± 0.067 | 0.862 ± 0.11 | 0.938 ± 0.011 | 0.873 ± 0.014 | 0.968 ± 0.045
15 | CC(=O)OCC(=O)[C@@]1(O)CC[C@H]2[C@@H]3CCC4=CC(=O)CC[C@]4(C)[C@H]3[C@@H](O)C[C@@]21C | 1.04 ± 0.077 | 1.08 ± 0.057 | 1.04 ± 0.05 | 1.05 | 1.07 ± 0.064
16 | COc1cc(NS(=O)(=O)c2ccc(N)cc2)nc(OC)n1 | 0.9765 ± 0.0092 | 0.924 ± 0.031 | 0.956 ± 0.063 | 0.895 ± 0.28 | 0.8105 ± 0.0064
17 | COC(=O)C[C@H]1C2(C)CC34OC5(C)O[C@@]6([C@H](OC)C(OC(=O)C(C)C)[C@]7(C)C(/C(=C(/OC)C(C)C)C(=O)O[C@H]7c7ccoc7)[C@@]6(O5)[C@H](OC)[C@@]3(OC)C2OC(C)=O)[C@]14C (stereo not given in full) | 1.025 ± 0.0071 | 0.916 ± 0.013 | 0.9595 ± 0.00071 | 0.883 ± 0.065 | 0.903 ± 0.016
18 | C=C(C)[C@@H]1CC=C(C(=O)O)CC1 | 1.055 ± 0.0071 | 1.04 ± 0.11 | 0.995 ± 0.035 | 1.11 ± 0.17 | 1.055 ± 0.0071
19 | CC1(C)OC(=O)NC1=O | 0.893 ± 0.18 | 0.9705 ± 0.0064 | 0.965 ± 0.092 | 1.08 ± 0.11 | 0.932 ± 0.14
20 | C=C(C)[C@H]1C(=O)[C@H]2O[C@@]2(C)C(=O)[C@@H](O)[C@H](C(=C)C)CCC2=C[C@H]1OC2=O [bipinnapterolide A] | 1.17 ± 0.071 | 1.04 ± 0.092 | 1.01 ± 0.033 | 0.971 ± 0.042 | 0.913 ± 0.12
21 | c1ccc2c(c1)CCCC2C1=NCCN1 (stereo not given) | 1.02 ± 0.014 | 1.125 ± 0.0071 | 1.07 ± 0.05 | 1.08 ± 0.19 | 0.985 ± 0.0014
22 | CC(C)(Oc1ccc(C2CC2(Cl)Cl)cc1)C(=O)O (stereo not given) | 1.06 ± 0.05 | 0.968 ± 0.074 | 1.06 ± 0.014 | 0.943 ± 0.18 | 0.963 ± 0.17
23 | C=C(CC)C(=O)c1ccc(OCC(=O)O)c(Cl)c1Cl | 1.01 ± 0.046 | 1.01 ± 0.046 | 1.03 ± 0.05 | 1.11 ± 0.11 | 1.095 ± 0.0071
24 | CCCCC(=O)N(Cc1ccc(-c2ccccc2-c2nnn[nH]2)cc1)[C@H](C(=O)O)C(C)C | 0.908 ± 0.081 | 0.988 ± 0.17 | 1 ± 0.054 | 0.985 ± 0.078 | 0.919 ± 0.09
25 | CC(=O)OCC[N+](C)(C)C | 0.987 ± 0.15 | 0.998 ± 0.059 | 0.982 ± 0.014 | 1.01 ± 0.023 | 0.992 ± 0.012
26 | Cc1ccc(C(C)C)cc2c(C)ccc1-2 | 1.04 ± 0.057 | 1.085 ± 0.0071 | 1.06 ± 0.014 | 1 ± 0.14 | 0.894 ± 0.16
